# From the supplement of paper PMC11383364
# ± gives the standard deviation of the averaged measurements.
# Test system: SUM149
# Experiment: percent difference in area under dose-response curve of relative cell number, RPMI vs HPLM; higher = drug relatively more effective in HPLM than RPMI (negative = less effective in HPLM)
# Conditions: treatment time: 72 h; dose range: 10-point, 1 nM to 20 µM; media compared: RPMI vs HPLM
# Procedure: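 SUM149 triple-negative breast cancer cells, 500 cells/well in 384-well plates, were grown in RPMI or human plasma-like medium (HPLM) with 5% dialyzed FBS. They were pin-transferred with an anticancer plus metabolic-inhibitor library in 10-point dose series (20 µM to 1 nM). After 72 h, cells were fixed, stained with bisbenzimide and counted by Acumen plate cytometry. The AUC of relative survival vs dose was computed per medium, and the percent difference in AUC between RPMI and HPLM is reported.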
row,SMILES,percent difference in area under dose-response curve
1,C/C=C(/C)C(=O)O[C@H]1C(C)=C2[C@H]([C@@H]1OC(=O)CCCCCCC)[C@@](C)(OC(C)=O)C[C@H](OC(=O)CCC)[C@@]1(O)[C@H]2OC(=O)[C@@]1(C)O [Thapsigargin],-31.9%
2,N#Cc1cn([C@@H]2O[C@H](CO)[C@@H](O)[C@H]2O)c2ncnc(N)c12 [Toyocamycin],-27.1%
3,C/C(=C\c1csc(C)n1)[C@@H]1C[C@@H]2O[C@]2(C)CCC[C@H](C)[C@H](O)[C@@H](C)C(=O)C(C)(C)[C@@H](O)CC(=O)O1 [Epothilone_B],-49.1%
4,C/C(=C\c1csc(C)n1)[C@@H]1C[C@@H]2O[C@@H]2CCC[C@H](C)[C@H](O)[C@@H](C)C(=O)C(C)(C)[C@@H](O)CC(=O)O1 [Epothilone_A],-32.6%
5,CC(=O)N[C@H]1[C@@H](O[C@@H]2O[C@H](CC(O)[C@H]3O[C@@H](n4ccc(=O)[nH]c4=O)[C@H](O)[C@@H]3O)[C@H](O)[C@H](O)[C@H]2NC(=O)/C=C/CC(C)C)O[C@H](CO)[C@@H](N)[C@@H]1O (some centres undefined) [Tunicamycin],-6.39%
6,CC(=O)c1c(O)c(C)c(O)c(Cc2c(O)c3c(c(C(=O)/C=C/c4ccccc4)c2O)OC(C)(C)C=C3)c1O [Rottlerin],-6.49%
7,Cc1cc2c(C(C)C)c(O)c(O)c(C=O)c2c(O)c1-c1c(C)cc2c(C(C)C)c(O)c(O)c(C=O)c2c1O [Gossypol],-5.85 ± 4.1%
8,c1ccc2c(c1)[I+]c1ccccc1-2 [Diphenyleneiodonium_chloride],-42%
9,C[S+]([O-])CCCCN=C=S (centres undefined) [Sulforaphane],-4.37%
10,O=S(=O)(CC1CS1)c1ccc(Oc2ccccc2)cc1 (centres undefined),4.58%
11,C=C(C)[C@H]1Cc2c(ccc3c2O[C@@H]2COc4cc(OC)c(OC)cc4[C@@H]2C3=O)O1 [Rotenone],-23%
12,Cc1sc2c(c1C)C(c1ccc(Cl)cc1)=N[C@@H](CC(N)=O)c1nnc(C)n1-2,-25.8%
13,CC1=CC(=O)c2c(O)cccc2C1=O [Plumbagin],-4.04%
14,S=C=NCCc1ccccc1,-5.8%
15,O=C1CSC(c2ccccc2Cl)c2cc(Cl)ccc2N1 (centres undefined),4.73%
16,Cn1c(CCCC(=O)O)nc2cc(N(CCCl)CCCl)ccc21 [Bendamustine_HCL],-4.52%
17,O=C(O)CCCc1ccc(N(CCCl)CCCl)cc1 [Chloroambucil],-5.32%
18,CCCCCC[C@H]1C(=O)O[C@H](C)[C@H](NC(=O)c2cccc(NC=O)c2O)C(=O)O[C@@H](C)[C@@H]1OC(=O)CC(C)C [Antimycin_A],-6.05%
19,CCOc1ccccc1-n1c(C(C)N2CCN(C(=O)COc3ccc(Cl)cc3)CC2)nc2ccccc2c1=O (centres undefined) [Erastin],-2.91%
20,Oc1cc(Cl)ccc1Oc1ccc(Cl)cc1Cl [Triclosan],2.04%
21,CC[C@@H]1/C=C/C=C/C[C@H](C)[C@H](O)[C@](C)(O)C(=O)[C@H](C)[C@@H](O)[C@H](C)C(=O)[C@H](C)[C@@H](O)[C@H](C)/C=C/C(=O)O[C@H]2[C@@H](C)[C@@H](CC1)O[C@@]1(CC[C@@H](C)[C@@H](C[C@H](C)O)O1)[C@@H]2C [Oligomycin_A],-41%
22,[N-]=[N+]=CC(=O)OC[C@H](N)C(=O)O [Azaserine],-16.2%
23,CC(C)[C@]12O[C@H]1[C@@H]1O[C@]13[C@]1(O[C@H]1C[C@H]1C4=C(CC[C@@]13C)C(=O)OC4)[C@@H]2O [Triptolide],-67%
24,NC(=O)c1ccc(N)nc1 [6_Aminonicotinamide],-3.77%
